# Source: PubChem BioAssay (NCATS)
# Inconclusive results are not listed. A number with no mark means an inactive call. The call rests on the fitted dose curve; in most records, active means well fitted activation curve with a large enough effect; inconclusive means small, poorly fitted or top-dose-only effect; inactive means flat fitted curve, though single readings scatter.
# Test: Validation screen for small molecules that induce DNA re-replication in SW480 colon adenocarcinoma cells (AID 504364); further: 0% is about no effect
# Conditions: DNA re-replication phenotype (high-content imaging); series mostly up to 46.1 µM; activity (re-replication induction): at the top concentration
# Source text: H Molecular Libraries Probe Production Network [MLPCN]
# NIH Chemical Genomics Center [NCGC]
# Assay Provider: Melvin DePamphilis, NICHD, NIH
# Eukaryotic cells normally restrict genome duplication to once per cell division. When this process is aberrant, DNA re-replication occurs when cells reinitiate DNA replication before the first round of replication is complete. DNA re-replication induces the DNA damage response, arrests cell proliferation, and triggers apoptosis. The cell cycle components cyclin A, Cdt-1, Cdc6 and geminin are critical regulators of this process and their misregulation results in DNA re-replication in normal and cancer cells. To identify compounds that induce re-replication in normal cells, an image-based assay was used to measure DNA content of nuclei, as detected by the fluorescent DNA binding dye, Hoechst. Cell nuclei were imaged by a fluorescence scanning plate imager and compounds that induce DNA re-replication were identified by the increase of nuclei with elevated fluorescence intensity.#
# For screening, 250 cells in 5 uL/well were dispensed into black clear 1536-well plates (Aurora) using a solenoid-based dispenser. Following transfer of 23 nL compound or DMSO vehicle by a pin tool, the plates were incubated 48 hr at 37 C and 5% CO2. After addition of 1 uL/well Hoescht stain, the plates were incubated 40 min at 37 C, 5% CO2 and total intensity of fluorescent objects (nuclei) were enumerated by an Acumen Explorer Ex3 (TTP LabTech) fluorescence scanning plate imager (405 nm excitation, 500-530 nm emission).
# Keywords: NIH Roadmap, MLPCN, MLI, MLSMR, qHTS, NCGC, DNA replication, cancer
row,SMILES,activity (re-replication induction)
1,NC(Cc1ccc(N(CCCl)CCCl)cc1)C(=O)O (stereo not given),16.5%
2,NC(N)=NOCC[C@H](N)C(=O)O,-0.916%
3,C[N+](C)(C)CC#CCOC(=O)Nc1cccc(Cl)c1,-20.7%
4,C[C@H](Cc1ccc2c(c1)OC(C(=O)O)(C(=O)O)O2)NC[C@H](O)c1cccc(Cl)c1,-2.6%
5,CCS(=O)(=O)Nc1cccc(C(=C2CCCCC2)c2cnc[nH]2)c1,15.2%
6,NCCc1ccc(S(=O)(=O)F)cc1,-5.09%
7,COC(=O)N1CCN(C(=O)Cc2ccc(Cl)c(Cl)c2)C(CN2CCCC2)C1 (stereo not given),6.53%
8,CC(N)c1cccc(Cl)c1Cl (stereo not given),-2.24%
9,CC(N)[C@H](O)c1ccc(O)c(O)c1 (stereo not given in full),-8.29%
10,C/C(O)=C(\C#N)C(=O)Nc1cc(Br)ccc1Br,3.29%
11,CN(N=O)c1cc(O)ccc1O,-0.363%
12,C=CCN1CC[C@]23c4c5ccc(O)c4O[C@H]2/C(=N/NC(=O)c2ccccc2)CC[C@@]3(O)[C@H]1C5,-0.673%
13,O=C1C=CC(=O)C=C1,-2.16%
14,NCCCP(=O)(O)O,-2.15%
15,CC(C)CC(NP(=O)(O)O[C@@H]1O[C@@H](C)[C@H](O)[C@@H](O)[C@H]1O)C(=O)NC(Cc1c[nH]c2ccccc12)C(=O)O (stereo not given in full),-3.54%
16,CCCN1CCCC2Cc3[nH]ncc3CC21 (stereo not given),-10.6%
17,C=CCN1CC[C@]23c4c5ccc(O)c4O[C@@H]2/C(=N/N=C2\CC[C@@]4(O)C6Cc7ccc(O)c8c7[C@@]4(CCN6CC=C)[C@@H]2O8)CC[C@@]3(O)C1C5,14.1%
18,NC(=O)COc1c(F)cc(SCCNS(=O)(=O)c2ccccc2)cc1F,17.2%
19,COc1ccc2c(c1)C13CCCCC1C(C2)N(C)CC3 (stereo not given),-1.53%
20,COc1ccc2[nH]c3c(c2c1)CCNC3,7.9%

row,SMILES,activity (re-replication induction)
1,CN1CCC(c2c[nH]c3ccc(O)cc23)CC1,-1.79%
2,O=[N+]([O-])c1cc(O)c(O)c([N+](=O)[O-])c1,-10.7%
3,Oc1ccc2c3c1O[C@H]1c4oc5ccccc5c4C[C@@]4(O)C(C2)N(CC2CC2)CCC314 (stereo not given in full),-4.38%
4,c1ccc2cc(CC3=NCCN3)ccc2c1,-5.21%
5,Clc1cc(I)cc(Cl)c1NC1=NCCN1,6.82%
6,CCCCCCCCCCCCCC(=O)O[C@@H]1[C@@H](C)[C@@]2(O)[C@@H](C=C(CO)C[C@@]3(O)C(=O)C(C)=C[C@@H]23)C2C(C)(C)[C@@]21OC(C)=O (stereo not given in full),2.75%
7,CC1(C(=O)O)C2CCC(O2)C1(C)C(=O)O (stereo not given),7.54%
8,C=CCN1CCC23c4c5ccc(O)c4O[C@H]2C(=O)CC[C@@]3(O)C1C5 (stereo not given in full),1.33%
9,CCCN(CCC)[C@H]1CCc2c(F)ccc(O)c2C1,-7.29%
10,NC(=O)c1ccc(OCC(O)CN2CC=C(c3ccc(F)cc3)CC2)cc1 (stereo not given),1.39%
11,Nc1ccc(CCN2CCN(c3cccc(C(F)(F)F)c3)CC2)cc1,-8.75%
12,Ic1ccccc1CNC1C2CCN(CC2)C1C(c1ccccc1)c1ccccc1 (stereo not given),10.6%
13,C[N+](C)(C)CC#CCN1CCCC1=O,-17.5%
14,Cc1[nH]c2ccc(O)cc2c1CCN,-10.1%
15,O=C1CC[C@@]2(O)C3Cc4ccc(O)c5c4C2(CCN3CC2CC2)[C@H]1O5 (stereo not given in full),-9.55%
16,CCCN(CCC)CCc1c[nH]c2ccc(C(N)=O)cc12,4.03%
17,Clc1ccc(N2CC3CCC(C2)N3)nn1,0.742%
18,Cc1o[nH]c(=O)c1CC(N)C(=O)O (stereo not given),-3.42%
19,C[N+]1(C)CCN(c2ccccc2)CC1,7.88%
20,CN1C2CCC1CC(OC(c1ccccc1)c1ccccc1N)C2 (stereo not given),-0.871%
